From the supplement of paper PMC8728848
The full list was thinned out, with the strongest signals kept by preference.

Legend:
Assay in all cases: glycan array binding signal (z-score within array); higher = stronger binding
Details in all cases: glycan notation: IUPAC condensed, linker removed
[1] = biological target: Fuc(a1-2)Gal(b1-3)GalNAc(b1-4)[Neu5Ac(a2-3)]Gal(b1-4)Glc
Procedure, shortened: (§1)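 Glycan array data were curated from 3228 arrays in the Consortium for Functional Glycomics database and kept only where the protein sequence was available. Glycan names were converted to IUPAC-condensed notation, and columns mapping to the same glycan were averaged. The binding signal is a within-array Z-score, averaged across arrays of the same protein sequence at different concentrations or buffers and across linkers. Negative Z-scores can be read as non-binding.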

[2] = biological target: Fuc(a1-2)Gal(b1-4)[Fuc(a1-3)]GlcNAc(b1-3)GalNAc
Procedure, shortened: as §1

[3] = biological target: Fuc(a1-2)[GalNAc(a1-3)]Gal(b1-4)[Fuc(a1-3)]GlcNAc(b1-3)GalNAc
Procedure, shortened: as §1

[4] = biological target: Fuc(a1-3)[Gal(b1-4)]GlcNAc(b1-2)Man(a1-3)[Fuc(a1-3)[Gal(b1-4)]GlcNAc(b1-2)Man(a1-6)]Man(b1-4)GlcNAc(b1-4)GlcNAc
Procedure, shortened: as §1

[5] = biological target: Fuc(a1-3)[Gal(b1-4)]GlcNAc(b1-2)Man(a1-3)[Fuc(a1-3)[Gal(b1-4)]GlcNAc(b1-2)Man(a1-6)]Man(b1-4)GlcNAc(b1-4)[Fuc(a1-6)]GlcNAc
Procedure, shortened: as §1

Gal(a1-3)Gal(b1-3)GlcNAc = biological target: Gal(a1-3)Gal(b1-3)GlcNAc
Procedure, shortened: as §1

[6] = biological target: Gal(a1-4)Gal(b1-4)GlcNAc(b1-3)Gal(b1-4)Glc
Procedure, shortened: as §1

[7] = biological target: Gal(b1-3)GlcNAc(b1-3)Gal(b1-4)GlcNAc(b1-6)[Gal(b1-3)GlcNAc(b1-3)]Gal(b1-4)Glc
Procedure, shortened: as §1

[8] = biological target: Gal(b1-3)[Fuc(a1-4)]GlcNAc(b1-2)Man(a1-3)[Gal(b1-3)[Fuc(a1-4)]GlcNAc(b1-2)Man(a1-6)]Man(b1-4)GlcNAc(b1-4)[Fuc(a1-6)]GlcNAc
Procedure, shortened: as §1

[9] = biological target: Gal(b1-4)GlcNAc(b1-2)Man(a1-3)Man(b1-4)GlcNAc(b1-4)GlcNAc
Procedure, shortened: as §1

[10] = biological target: Gal(b1-4)GlcNAc(b1-2)Man(a1-3)[Gal(b1-4)GlcNAc(b1-2)Man(a1-6)]Man(b1-4)GlcNAc(b1-4)GlcNAc
Procedure, shortened: as §1

[11] = biological target: Gal(b1-4)GlcNAc(b1-2)Man(a1-6)Man(b1-4)GlcNAc(b1-4)GlcNAc
Procedure, shortened: as §1

[12] = biological target: Gal(b1-4)GlcNAc(b1-2)[Gal(b1-4)GlcNAc(b1-6)]Man(a1-6)[GlcNAc(b1-4)][Gal(b1-4)GlcNAc(b1-2)Man(a1-3)]Man(b1-4)GlcNAc(b1-4)GlcNAc
Procedure, shortened: as §1

Gal3S(b1-4)GlcNAc6S = biological target: Gal3S(b1-4)GlcNAc6S
Procedure, shortened: as §1

Gal3S6S(b1-4)GlcNAc = biological target: Gal3S6S(b1-4)GlcNAc
Procedure, shortened: as §1

Gal6S(b1-3)GlcNAc = biological target: Gal6S(b1-3)GlcNAc
Procedure, shortened: as §1

GalNAc(b1-3)GalNAc = biological target: GalNAc(b1-3)GalNAc
Procedure, shortened: as §1

[13] = biological target: Glc(a1-4)Glc(a1-4)Glc(a1-4)Glc
Procedure, shortened: as §1

[14] = biological target: GlcNAc(a1-4)Gal(b1-4)GalNAc
Procedure, shortened: as §1

[15] = biological target: GlcNAc(a1-4)Gal(b1-4)GlcNAc(b1-3)Gal(b1-4)GlcNAc
Procedure, shortened: as §1

[16] = biological target: GlcNAc(b1-3)Gal(b1-3)GalNAc
Procedure, shortened: as §1

[17] = biological target: GlcNAc(b1-3)Gal(b1-4)GlcNAc(b1-3)Gal(b1-4)GlcNAc
Procedure, shortened: as §1

GlcNAc(b1-3)Man = biological target: GlcNAc(b1-3)Man
Procedure, shortened: as §1

Kdn(a2-3)Gal(b1-3)GlcNAc = biological target: Kdn(a2-3)Gal(b1-3)GlcNAc
Procedure, shortened: as §1

[18] = biological target: Man(a1-2)Man(a1-3)[Man(a1-2)Man(a1-6)]Man(a1-6)[Man(a1-2)Man(a1-2)Man(a1-3)]Man(b1-4)GlcNAc(b1-4)GlcNAc
Procedure, shortened: as §1

[19] = biological target: Neu5Ac(a2-3)Gal(b1-4)GlcNAc(b1-3)Gal
Procedure, shortened: as §1

[20] = biological target: Neu5Ac(a2-3)Gal(b1-4)GlcNAc(b1-3)Gal(b1-4)[Fuc(a1-3)]GlcNAc
Procedure, shortened: as §1

[21] = biological target: Neu5Ac(a2-3)Gal(b1-4)[Fuc(a1-3)]GlcNAc(b1-3)Gal(b1-4)GlcNAc
Procedure, shortened: as §1

[22] = biological target: Neu5Ac(a2-3)Gal(b1-4)[Fuc(a1-3)]GlcNAc(b1-3)Gal(b1-4)[Fuc(a1-3)]GlcNAc(b1-3)Gal(b1-4)[Fuc(a1-3)]GlcNAc
Procedure, shortened: as §1

[23] = biological target: Neu5Ac(a2-3)Gal(b1-4)[Fuc(a1-3)]GlcNAc(b1-3)GalNAc
Procedure, shortened: as §1

[24] = biological target: Neu5Ac(a2-3)Gal(b1-4)[Fuc(a1-3)]GlcNAc(b1-6)[Gal(b1-3)]GalNAc
Procedure, shortened: as §1

[25] = biological target: Neu5Ac(a2-3)Gal6S(b1-4)[Fuc(a1-3)]GlcNAc
Procedure, shortened: as §1

[26] = biological target: Neu5Ac(a2-3)[GalNAc(b1-4)]Gal(b1-4)GlcNAc(b1-3)GalNAc
Procedure, shortened: as §1

Neu5Ac(a2-6)Gal(b1-4)Glc = biological target: Neu5Ac(a2-6)Gal(b1-4)Glc
Procedure, shortened: as §1

[27] = biological target: Neu5Ac(a2-6)Gal(b1-4)GlcNAc(b1-2)Man(a1-3)[GlcNAc(b1-2)Man(b1-4)GlcNAc(b1-2)Man(a1-6)]Man(b1-4)GlcNAc(b1-4)GlcNAc
Procedure, shortened: as §1

[28] = biological target: Neu5Ac(a2-6)Gal(b1-4)GlcNAc(b1-2)Man(a1-6)Man(b1-4)GlcNAc(b1-4)GlcNAc
Procedure, shortened: as §1

Neu5Ac(a2-6)GalNAc = biological target: Neu5Ac(a2-6)GalNAc
Procedure, shortened: as §1

[29] = biological target: Neu5Ac(a2-6)GlcNAc(b1-4)GlcNAc(b1-4)GlcNAc
Procedure, shortened: as §1

[30] = biological target: Neu5Gc(a2-3)Gal(b1-3)GlcNAc
Procedure, shortened: as §1

B1: Layilin (Mus musculus), Q8C351 (protein)
chain: MQPGAALQAMLLAVLLAKPRDSKGRLLSASDLDPRGGQLVCRGGTRRPCYKVIYFHDAFQRLNFEEAKETCMEDGGQLVSIETEDEQRLIEKFIENLLASDGDFWIGLKRLEEKQSNNTACQDLYAWTDGSTSQFRNWYVDEPSCGSEVCVVMYHQPSAPPGIGGSYMFQWNDDRCNMKNNFICKYHDDKPSTTPSIWPGGEATEPATPLLPEETQKEDTKETFKERREAALNLAYILIPSIPLFLLLVVTSAVCWVWICRRKREQTDPSTKEQHTIWPTPRQENSPNLDVYNVIRKQSEADLAEPRPDLKNISFRVCSGEAMPDDMSCDYENIAVNPSESGFVTLASMESGFVTNDIYEFSPDRMGRSKESGWVENEIYY
glycan array binding signal (z-score) [1]: -0.101 | glycan array binding signal (z-score) [2]: 4.74 | glycan array binding signal (z-score) [3]: 2.16 | glycan array binding signal (z-score) [4]: -0.753 | glycan array binding signal (z-score) [5]: 1.43 | glycan array binding signal (z-score) (Gal(a1-3)Gal(b1-3)GlcNAc): -0.17 | glycan array binding signal (z-score) [6]: 3.88 | glycan array binding signal (z-score) [7]: -0.423 | glycan array binding signal (z-score) [8]: 7.71 | glycan array binding signal (z-score) [9]: -0.41 | glycan array binding signal (z-score) [10]: -0.504 | glycan array binding signal (z-score) [11]: -0.753 | glycan array binding signal (z-score) [12]: -0.619 | glycan array binding signal (z-score) (Gal3S(b1-4)GlcNAc6S): -0.103 | glycan array binding signal (z-score) (Gal3S6S(b1-4)GlcNAc): -0.561 | glycan array binding signal (z-score) (Gal6S(b1-3)GlcNAc): -0.243 | glycan array binding signal (z-score) (GalNAc(b1-3)GalNAc): -0.932 | glycan array binding signal (z-score) [13]: -0.492 | glycan array binding signal (z-score) [14]: -1.4 | glycan array binding signal (z-score) [15]: 5.27 | glycan array binding signal (z-score) [16]: 3.53 | glycan array binding signal (z-score) [17]: 3.11 | glycan array binding signal (z-score) (GlcNAc(b1-3)Man): 0.015 | glycan array binding signal (z-score) (Kdn(a2-3)Gal(b1-3)GlcNAc): -0.719 | glycan array binding signal (z-score) [18]: 0.181 | glycan array binding signal (z-score) [19]: 0.955 | glycan array binding signal (z-score) [20]: 0.119 | glycan array binding signal (z-score) [21]: -0.212 | glycan array binding signal (z-score) [22]: 2.92 | glycan array binding signal (z-score) [23]: 1.82 | glycan array binding signal (z-score) [24]: 4.15 | glycan array binding signal (z-score) [25]: -0.666 | glycan array binding signal (z-score) [26]: 0.49 | glycan array binding signal (z-score) (Neu5Ac(a2-6)Gal(b1-4)Glc): 0.086 | glycan array binding signal (z-score) [27]: 1.47 | glycan array binding signal (z-score) [28]: -0.392 | glycan array binding signal (z-score) (Neu5Ac(a2-6)GalNAc): -0.757 | glycan array binding signal (z-score) [29]: 0.077 | glycan array binding signal (z-score) [30]: 0.013
